Values without a mark were called inactive. Inconclusive results are not listed. Entries that show only a call come without a potency. Calls of active or inactive are those of the source. Calls come from the whole dose curve; as a rule, active = well fitted inhibition curve with a large enough effect; inconclusive = small, poorly fitted or top-dose-only effect; inactive = flat fitted curve, though single readings scatter.
How the values were obtained:
[1] = molecular target: Glutathione peroxidase 1 (Homo sapiens) (UniProt P07203); assay: Primary qHTS Assay for Inhibitors of Recombinant Selenoprotein Glutathione Peroxidase 1 (GPX1) (AID 1845191); note: nearly all actives have a fitted effect of over 65% in size
Summary of the method: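 10 nM GPX1 + cpd, 30 min RT; start w/ 1 mM GSH, 0.5 mM cumene hydroperoxide, 0.5 mM NADPH, 100 nM GR, 0.01% BSA; buffer 50 mM Tris-HCl pH 7.5, 2 mM EDTA, 150 mM NaCl; Fl 340/450, 0 & 15 min.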

[2] = molecular target: Phospholipid hydroperoxide glutathione peroxidase GPX4 (Homo sapiens) (UniProt P36969); assay: Primary qHTS Assay for Inhibitors of Recombinant Selenoprotein Glutathione Peroxidase 4 (GPX4) (AID 1845192); note: nearly all actives have a fitted effect of over 65% in size; for activity change, negative = inhibition: series mostly up to about 50 µM
Summary of the method: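 NADPH consumption, followed by fluorescence at 340/450 nm between 0 and 15 min, reports GPX4 activity via coupled glutathione reductase (100 nM). Enzyme 200 nM was pre-exposed to compound 30 min; 0.5 mM cumene hydroperoxide and 1 mM GSH served as substrates.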

[3] = molecular target: Luciferin 4-monooxygenase (Photinus pyralis) (UniProt P08659); assay: Primary firefly luciferase (FLuc) qHTS assay for identification of artifact compounds. (AID 1845220); note: nearly all actives have a fitted effect of over 60% in size; note: potency is the fitted concentration of half-maximal effect; for activity change, negative = inhibition: series mostly up to about 54 µM
Summary of the method: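 Cell-free, 1536-well qHTS. Buffer pH 7.6 with 0.01% Tween-20 and 0.05% BSA; 10 uM D-luciferin, 10 uM ATP; 10 nM P. pyralis luciferase; luminescence after 5 min.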

Sequence of Glutathione peroxidase 1 (Homo sapiens) (P07203 whole entry, looked up): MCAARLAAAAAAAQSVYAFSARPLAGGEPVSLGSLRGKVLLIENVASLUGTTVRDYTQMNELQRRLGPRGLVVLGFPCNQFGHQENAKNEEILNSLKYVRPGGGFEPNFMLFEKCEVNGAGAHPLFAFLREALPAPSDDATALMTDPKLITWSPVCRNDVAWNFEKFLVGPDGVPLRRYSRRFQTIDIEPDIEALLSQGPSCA
Sequence of Phospholipid hydroperoxide glutathione peroxidase GPX4 (Homo sapiens) (P36969 whole entry, looked up): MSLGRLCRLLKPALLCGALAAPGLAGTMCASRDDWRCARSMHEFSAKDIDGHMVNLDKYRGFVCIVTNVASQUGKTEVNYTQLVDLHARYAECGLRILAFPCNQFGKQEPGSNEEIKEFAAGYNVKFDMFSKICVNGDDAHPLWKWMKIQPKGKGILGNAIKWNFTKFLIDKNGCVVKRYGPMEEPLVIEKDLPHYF

| Compound | Potency [1] | Potency [2] | Potency [3] | activity change, negative = inhibition [3] | outcome [3] |
| --- | --- | --- | --- | --- | --- |
| COC(=O)C1=CO[C@@H](O[C@@H]2O[C@H](CO)[C@@H](O)[C@H](O)[C@H]2O)[C@@H]2[C@@H](C)[C@@H](O)C(O)[C@H]12 (stereo partly drawn) | inactive | inactive | inactive | – | – |
| COc1cc(O)c2c(c1)C1(OC2=O)C(C)=CC(=O)C1O (stereo not drawn) | inactive | inactive | inactive | – | – |
| C[C@@H]1CC[C@]2(C(=O)O)CC[C@]3(C)C(=CCC4[C@@]5(C)C[C@@H](O)[C@@H](O)C(C)(C)C5CC[C@]43C)C2[C@]1(C)O (stereo partly drawn) | inactive | inactive | inactive | – | – |
| CC(=O)O[C@H]1C[C@@H](O)C(C)(C)C2C[C@@H](OC(C)=O)[C@@]3(C)C4=CCC(C(CO)CC(O)C5OC5(C)C)[C@]4(C)CCC3[C@]21C (stereo partly drawn) | inactive | inactive | inactive | – | – |
| CC1(C(=O)O)CCCC2(C)C3CCC4CC3(CCC12)CC4(O)CO (stereo not drawn) | inactive | inactive | inactive | – | – |
| CC(=O)c1ccc(O[C@@H]2O[C@H](CO[C@@H]3OC[C@@H](O)[C@H](O)[C@H]3O)[C@@H](O)[C@H](O)[C@H]2O)cc1 | inactive | inactive | inactive | – | – |
| Cc1ccc(-n2nc(C(C)(C)C)cc2NC(=O)Nc2cc(COc3cccnc3)[nH]n2)cc1 | inactive | inactive | inactive | – | – |
| CC1(C)C[C@@H]2[C@H](C1)[C@@]1(C)C[C@]13C(O)OC[C@]3(O)[C@H]2O (stereo partly drawn) | inactive | inactive | inactive | – | – |
| NC1(c2ccc(NC(=O)c3ccnc(-c4cc(C(=O)O)ccn4)c3)cc2)CC1 | inactive | inactive | inactive | – | – |
| C=C1CC2C3(C)C(O)CC(=O)C(C)(C)C3C(O)C(OC(C)=O)C2(C)C2C(=O)OC(C)(C(=O)OC)C(=O)C12C (stereo not drawn) | inactive | inactive | inactive | – | – |
| CCC(C)C(=O)O[C@H]1[C@@H](O[C@H]2O[C@H](CO)[C@@H](O)[C@H](O)[C@H]2O)O[C@H](CO)[C@@H](O)[C@@H]1O (stereo partly drawn) | inactive | inactive | inactive | – | – |
| COC(=O)C1=COC(O[C@@H]2O[C@H](CO)[C@@H](O)[C@H](O)[C@H]2O)C2C(C)C(=O)CC12 (stereo partly drawn) | inactive | inactive | inactive | – | – |
| CC1=CC[C@@]2(C)CC[C@@](O)(C(C)C)[C@@H]2[C@@H](O)C1 | inactive | inactive | inactive | – | – |
| H-DPPDPDRFYGMM-NH2 | inactive | inactive | inactive | – | – |
| C[C@]1(C2CCCC2)Cc2cc(OCC(=O)O)c(Cl)c(Cl)c2C1=O | inactive | inactive | inactive | – | – |
| Cc1cc(CO)c(O)c(C(=O)CC2CC(=O)NC(=O)C2)c1 | inactive | inactive | inactive | – | – |
| C[C@@H]1O[C@@H](OC(=O)Cc2ccccc2)[C@H](O)[C@H](O)[C@H]1O | inactive | inactive | inactive | – | – |
| CC1(C)CC[C@]2(C(=O)O[C@@H]3O[C@H](CO)[C@@H](O)[C@H](O)[C@H]3O)CC[C@]3(C)C(=CCC4[C@@]5(C)CC[C@H](O[C@H]6O[C@H](CO)[C@@H](O)[C@H](O[C@@H]7O[C@H](CO)[C@@H](O)[C@H](O)[C@H]7O)[C@H]6O)C(C)(C)C5CC[C@]43C)[C@@H]2C1 (stereo partly drawn) | inactive | inactive | – | 0.281% [at 11.6 µM] | – |
| CC1C(=O)OCC2=CC[N+]3([O-])CCC(OC(=O)C(C)(O)C1(C)O)C23 (stereo not drawn) | inactive | inactive | inactive | – | – |

| Compound | Potency [1] | Potency [2] | Potency [3] | activity change, negative = inhibition [3] | outcome [3] |
| --- | --- | --- | --- | --- | --- |
| C/C=C1\[C@H](O[C@@H]2O[C@H](CO)[C@@H](O)[C@H](O)[C@H]2O)OC=C(C(=O)O)[C@H]1CC(=O)OCCc1ccc(O)cc1 | inactive | inactive | inactive | – | – |
| COC(=O)/C=C/c1ccc(O[C@@H]2O[C@H](CO)[C@@H](O)[C@H](O)[C@H]2O)cc1 | inactive | inactive | inactive | – | – |
| CC(C)[C@](O)(c1ccc2cc(OC(F)F)c(OC(F)F)cc2c1)c1cn[nH]n1 | inactive | inactive | inactive | – | – |
| COC(=O)[C@@H](NC(=O)[C@H](CC(C)C)NC(=O)N(Cc1ccccc1)C[C@@H](O)[C@H](Cc1ccccc1)NC(=O)OC(C)(C)C)C(C)C | inactive | inactive | – | – | inactive [at 11.6 µM] |
| C=C1Cc2c(Cl)cc3[nH]c4c5c3c2[C@@]2(O)[C@@H]1C[C@@H]2C(C)(C)O[C@H]5C1CC[C@@]2(O)[C@@]35O[C@@H]3[C@H]3OC(C)(C)[C@H]3O[C@H]5CC[C@]2(C)[C@@]41C (stereo partly drawn) | inactive | inactive | inactive | – | – |
| COCCN1CCC(C(=O)NO)(S(=O)(=O)c2ccc(Oc3ccc(OC(F)(F)F)cc3)cc2)CC1 | inactive | inactive | inactive | – | – |
| Nc1c(-c2ccccc2)nc(Cl)c2c(O)n[nH]c(=O)c12 | inactive | inactive | inactive | – | – |
| NC(=O)[C@@H]1CC[C@H](c2ccc(OCc3ccccc3F)cc2)N1 | inactive | inactive | 10.7 µM (active) | – | – |
| COC(=O)[C@]1(C)CCC[C@@]2(C)C(=O)CC[C@H]3C(=O)C=C(CC[C@@H]21)C3O (stereo partly drawn) | inactive | inactive | inactive | – | – |
| C=C1CC2C3(C)C=CC(=O)OC(C)(C)C3CC(OC(C)=O)C2(C)C2C(=O)OC(C)C(=O)C12C (stereo not drawn) | inactive | inactive | inactive | – | – |
| C[C@H]1[C@H](C)CC[C@]2(C(=O)OC3OC(CO)C(O)C(O)C3O)CC[C@]3(C(=O)O)C(=CCC4[C@@]5(C)CC[C@H](O[C@@H]6O[C@@H](C)[C@H](OC7OC(CO)C(O)C(O)C7O)[C@@H](O)[C@H]6O)C(C)(C)C5CC[C@]43C)[C@H]12 (stereo partly drawn) | inactive | inactive | – | -5.72% [at 11.6 µM] | – |
| C[C@@H]1C[C@H]2OC(=O)[C@@]3(C)CCC[C@](C)(C23)[C@@]1(O)CCC1=CC(=O)OC1O (stereo partly drawn) | inactive | inactive | inactive | – | – |
| C=C(C(=O)O)C1CC(OC(=O)CC(C)CC)C2(C)CCCC(=C)C2C1 (stereo not drawn) | inactive | inactive | inactive | – | – |
| CCOc1ccc(-c2nn3ncccc3c2-c2ccc(S(C)(=O)=O)cc2)cc1 | inactive | inactive | inactive | – | – |
| O=C(N[C@@H]1CC[C@@H](c2cccc(F)c2F)CN(CC(F)(F)F)C1=O)N1CCC(n2c(=O)[nH]c3ncccc32)CC1 | inactive | inactive | inactive | – | – |
| C=C1CCC(OC(C)=O)C2(C)CC3OC(=O)C(C)=C3CC12 (stereo not drawn) | inactive | inactive | inactive | – | – |
| COC(=O)C(CC1CCCC1)c1ccc(S(C)(=O)=O)cc1 (stereo not drawn) | inactive | inactive | inactive | – | – |
| O=C(Nc1ccn(Cc2c(F)cccc2C(F)(F)F)n1)c1c(F)cccc1F | inactive | inactive | – | – | inactive [at 11.6 µM] |
| C=CC(C)(O)CC/C=C(\C)C(=O)O[C@@H]1[C@@H](O)[C@H](OC(C)(C=C)CC/C=C(\C)C(=O)O)O[C@H](CO)[C@H]1OC(=O)/C(C)=C/CCC(C)(O)C=C (stereo partly drawn) | inactive | inactive | inactive | – | – |

| Compound | Potency [1] | Potency [2] | Potency [3] | activity change, negative = inhibition [3] | outcome [3] |
| --- | --- | --- | --- | --- | --- |
| Cc1ccc(COC(=O)N2CC[C@@H](CNc3ncccn3)[C@@H](F)C2)cc1 | inactive | inactive | inactive | – | – |
| COc1ccc(C2COc3cc(O)ccc3C2)c(O)c1OC (stereo not drawn) | inactive | inactive | 19 µM (active) | – | – |
| C=C(COC(=O)C(C)C)C1Oc2cc(C(C)=O)ccc2C1OC(=O)C(C)C (stereo not drawn) | inactive | inactive | inactive | – | – |
| Oc1ccc(CC2NCCc3cc(O)c(O)cc32)cc1 (stereo not drawn) | inactive | inactive | inactive | – | – |
| CC1(C)OC(=O)C=C[C@@]2(C)C1CC(=O)[C@]1(C)C2CC[C@@]2(C)[C@H](c3ccoc3)OC(=O)[C@H]3O[C@]321 (stereo partly drawn) | inactive | inactive | inactive | – | – |
| C=C1C2CCC3CC2(CC(O)C2(O)C1CC(OC1OC(CO)C(O)C(O)C1O)C2(C)C)CC3(C)O (stereo not drawn) | inactive | inactive | inactive | – | – |
| CCC/C=C1\OC(=O)C2=C1CCC(O)C2O (stereo not drawn) | inactive | inactive | inactive | – | – |
| COc1c2c(c(C)c3c1C(=O)OC3)OC1(C)CC(O)C34OC(OC)(CCC3(C)C1C2)OC4(C)CO (stereo not drawn) | inactive | inactive | inactive | – | – |
| CC1=C(C(=O)OC2OC(COC3OC(CO)C(O)C(O)C3O)C(O)C(O)C2O)C(C)(C)CCC1 (stereo not drawn) | inactive | inactive | inactive | – | – |
| CC1C2=CC(=O)OC2(O)CC2C1C(O)CC1C(C)(CO)CCCC21C (stereo not drawn) | inactive | inactive | inactive | – | – |
| CN1CCN(c2nc(-c3ccc(C(=O)NC4(C(=O)NCC#N)CCCCC4)cc3)cs2)CC1 | inactive | inactive | inactive | – | – |
| O=C(/C=C/c1ccc(O)c(O)c1)O[C@H]1[C@H](OC2CCCCC2O)O[C@H](CO)[C@@H](O)[C@@H]1O (stereo partly drawn) | inactive | inactive | inactive | – | – |
| C[C@@H]1CC2OC(=O)C3=C2C(CCC3O)[C@@]12C[C@@H](c1ccoc1)OC2=O (stereo partly drawn) | inactive | inactive | inactive | – | – |
| CC1(C)CC[C@]2(C(=O)O[C@@H]3O[C@H](CO)[C@@H](O)[C@H](O)[C@H]3O)CC[C@]3(C)C(=CCC4[C@@]5(C)CC[C@H](O[C@@H]6O[C@H](C(=O)O)[C@@H](O[C@@H]7O[C@H](CO)[C@@H](O)[C@H](O)[C@H]7O)[C@H](O)[C@H]6O)C(C)(C)C5CC[C@]43C)C2C1 (stereo partly drawn) | inactive | inactive | – | – | inactive [at 11.6 µM] |
| C=C1C(=O)O[C@@H]2C[C@]3(C)[C@@H](CCC(C)=O)[C@@H]3C[C@H]12 | inactive | inactive | inactive | – | – |
| COc1ccc(C2(O)c3ccccc3NC(=O)C2OC)cc1 (stereo not drawn) | inactive | inactive | inactive | – | – |
| CC[C@H]1OC(=O)[C@H](C)[C@@H](O[C@H]2C[C@@](C)(OC)[C@@H](O)[C@H](C)O2)C(C)[C@@H](O[C@@H]2O[C@H](C)C[C@H](N(C)C)[C@H]2O)[C@](C)(O)C[C@@H](C)CN(C)[C@H](C)[C@@H](O)[C@]1(C)O (stereo partly drawn) | inactive | inactive | inactive | – | – |
| C=C(CCO)C(=O)OCC1OCC(OC(=O)C(=C)CCO[C@@H]2O[C@H](COC(=O)C(=C)CCO[C@@H]3O[C@H](CO)[C@@H](O)[C@H](O)[C@H]3O)[C@@H](O)[C@H](O)[C@H]2O)C(O)C1O (stereo partly drawn) | inactive | inactive | inactive | – | – |

— PubChem BioAssay (NCATS)
